# Test results taken from the supplement of paper PMC12494721.
# Where a name gives a salt, the structure may show the parent alone.
# Tests used:
# Conditions in all cases: 20 µM; incubation time: 27 h, anaerobic, 37 °C;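 for the amine columns active = adjusted P below 0.05 in both replicates with a change the same way and a mean fold change under 0.8 or over 1.25; inactive = the rest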
# [1] = tested on: Clostridium sporogenes DSM 1664; experiment: growth (OD595) fold change vs plate DMSO controls (fold change (ratio)); higher = more growth
# Summary of the method: (§1)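 Anaerobic 27 h, 37 °C mGAM 96-well cultures were shaken, then read for absorbance at 595 nm. Values were blank-subtracted and corrected for compound background using 20 µM compound solutions in water. A calibration factor of 5 converted them to OD. Growth is the fold change versus the median of plate DMSO controls. Fold changes above 1.5 were set to NA, and values are the mean of 2 biological replicates.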
# [2] = tested on: Escherichia coli IAI1; experiment: as above
# Summary of the method: as §1
# [3] = tested on: Klebsiella aerogenes DSM 30053; experiment: as above
# Summary of the method: as §1
# [4] = tested on: Ruminococcus gnavus DSM 108212; experiment: as above
# Summary of the method: as §1
# [5] = tested on: Klebsiella aerogenes DSM 30053; experiment: fold change of Histamine concentration vs plate DMSO controls (fold change (ratio)); higher = more amine produced, active = hit call of the paper (significant change in both replicates, either direction)
# Summary of the method: (§2)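 Amine values are fold changes relative to DMSO-only wells on the same plate. They derive from 27 h, 37 °C anaerobic mGAM cultures of four gut bacterial strains in 80 µL wells, dosed at 20 µM final, or 50 µM final for sweeteners. Extraction of the whole culture, LC–triple-quadrupole MS in dynamic MRM mode, external calibration curves and within-batch drift correction were used, with 2 biological replicates averaged.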
# [6] = tested on: Clostridium sporogenes DSM 1664; experiment: fold change of Tryptamine concentration vs plate DMSO controls (fold change (ratio)); higher = more amine produced, active = hit call of the paper (significant change in both replicates, either direction)
# Summary of the method: as §2
# [7] = tested on: Ruminococcus gnavus DSM 108212; experiment: as above
# Summary of the method: as §2
# [8] = tested on: Escherichia coli IAI1; experiment: fold change of Putrescine concentration vs plate DMSO controls (fold change (ratio)); higher = more amine produced, active = hit call of the paper (significant change in both replicates, either direction)
# Summary of the method: as §2
# [9] = tested on: Klebsiella aerogenes DSM 30053; experiment: as above
# Summary of the method: as §2
# [10] = tested on: Escherichia coli IAI1; experiment: fold change of Cadaverine concentration vs plate DMSO controls (fold change (ratio)); higher = more amine produced, active = hit call of the paper (significant change in both replicates, either direction)
# Summary of the method: as §2
# [11] = tested on: Klebsiella aerogenes DSM 30053; experiment: as above
# Summary of the method: as §2
# [12] = tested on: Ruminococcus gnavus DSM 108212; experiment: fold change of 2-Phenylethylamine concentration vs plate DMSO controls (fold change (ratio)); higher = more amine produced, active = hit call of the paper (significant change in both replicates, either direction)
# Summary of the method: as §2
SMILES,growth [1],growth [2],growth [3],growth [4],fold change of Histamine concentration [5],fold change of Tryptamine concentration [6],fold change of Tryptamine concentration [7],fold change of Putrescine concentration [8],fold change of Putrescine concentration [9],fold change of Cadaverine concentration [10],fold change of Cadaverine concentration [11],fold change of 2-Phenylethylamine concentration [12]
CC1(C)C(C(=O)OC(C#N)c2cccc(Oc3ccccc3)c2)C1(C)C (stereo unspecified),0.931,1.02,1.01,1.15,1 (inactive),1.06 (inactive),1.17 (inactive),0.937 (inactive),0.987 (inactive),0.982 (inactive),1 (inactive),1.25 (inactive)
CC[C@H](C)[C@H]1O[C@]2(C=C[C@@H]1C)C[C@@H]1C[C@@H](C/C=C(\C)[C@@H](O[C@H]3C[C@H](OC)[C@@H](O[C@H]4C[C@H](OC)[C@@H](O)[C@H](C)O4)[C@H](C)O3)[C@@H](C)/C=C/C=C3\CO[C@@H]4[C@H](O)C(C)=C[C@@H](C(=O)O1)[C@]34O)O2.CO[C@H]1C[C@H](O[C@H]2[C@H](C)O[C@@H](O[C@@H]3/C(C)=C/C[C@@H]4C[C@@H](C[C@]5(C=C[C@H](C)[C@@H](C(C)C)O5)O4)OC(=O)[C@@H]4C=C(C)[C@@H](O)[C@H]5OC/C(=C\C=C\[C@@H]3C)[C@]54O)C[C@@H]2OC)O[C@@H](C)[C@@H]1O [Avermectin B1],1.13,1.06,0.967,0.91,0.906 (inactive),0.921 (inactive),0.929 (inactive),1.06 (inactive),0.985 (inactive),0.996 (inactive),0.995 (inactive),0.883 (inactive)
CN/C(=N/CC1CCOC1)N[N+](=O)[O-] (stereo unspecified),1.07,1,1.01,1.03,1.03 (inactive),0.993 (inactive),1.01 (inactive),1.03 (inactive),1.02 (inactive),0.992 (inactive),0.999 (inactive),0.994 (inactive)
CNC(=O)Oc1cccc2ccccc12,1.12,0.98,1,0.969,0.989 (inactive),0.933 (inactive),0.989 (inactive),1.06 (inactive),1.01 (inactive),0.965 (inactive),1.01 (inactive),0.97 (inactive)
CC(Cc1ccc(O)cc1)NCC(O)c1cc(O)cc(O)c1 (stereo unspecified) [Fenoterol hydrobromide],1,1,1.01,1.21,1.06 (inactive),0.982 (inactive),1.04 (inactive),1.02 (inactive),1.04 (inactive),0.983 (inactive),0.991 (inactive),1.04 (inactive)
O=C(NCCc1ncc(C(F)(F)F)cc1Cl)c1ccccc1C(F)(F)F,1.04,1.04,1.16,1.22,0.918 (inactive),0.969 (inactive),1.04 (inactive),0.983 (inactive),1.03 (inactive),0.972 (inactive),1.04 (inactive),1.02 (inactive)
Cc1nc(N(C)C)nc(OC(=O)N(C)C)c1C,1.02,1,0.963,1.06,1.01 (inactive),1.12 (inactive),0.985 (inactive),0.905 (inactive),1 (inactive),1.02 (inactive),1 (inactive),0.945 (inactive)
COc1cc(C)c(C(=O)c2c(OC)ccc(Br)c2C)c(OC)c1OC,1.04,1.05,1.04,1.1,0.967 (inactive),0.978 (inactive),1.01 (inactive),1.02 (inactive),1.02 (inactive),1.07 (inactive),1.01 (inactive),1 (inactive)
CC[C@@H](C(=O)[C@@H](C)[C@@H](O)[C@H](C)[C@@H]1O[C@@H]([C@@H](CC)C(=O)O)CC[C@@H]1C)[C@H]1O[C@]2(C=C[C@@H](O)[C@]3(CC[C@@](C)([C@H]4CC[C@](O)(CC)[C@H](C)O4)O3)O2)[C@H](C)C[C@@H]1C [Salinomycin sodium],0.000863,1.01,0.976,0.156,1.02 (inactive),0.0211 (active),0.152 (active),0.929 (inactive),0.993 (inactive),1.01 (inactive),0.996 (inactive),0.177 (active)
CCNCC(O)c1cccc(O)c1 (stereo unspecified) [Etilefrine hydrochloride],0.977,0.971,0.996,0.981,1.05 (inactive),1.03 (inactive),0.959 (inactive),0.997 (inactive),1.01 (inactive),0.991 (inactive),0.987 (inactive),0.949 (inactive)
CCC(C)c1ccccc1OC(=O)NC (stereo unspecified),1.06,0.988,1.09,1.01,0.948 (inactive),0.949 (inactive),1.01 (inactive),1.05 (inactive),1.01 (inactive),0.972 (inactive),1 (inactive),1.03 (inactive)
Oc1ccc(Cl)cc1Cc1cc(Cl)ccc1O,0.8,0.854,0.898,0.861,1.12 (inactive),0.557 (inactive),0.513 (active),1.15 (inactive),0.996 (inactive),1.66 (active),0.986 (inactive),0.605 (inactive)
COc1ncc(F)c2nc(S(=O)(=O)Nc3c(F)cccc3F)nn12,1.08,0.984,1.08,1.15,0.874 (inactive),1.04 (inactive),0.984 (inactive),1.01 (inactive),0.997 (inactive),0.998 (inactive),1.03 (inactive),0.993 (inactive)
